Here are results for 37 molecules from PubChem BioAssay (Tox21).

Molecules are shown by their SMILES. Inconclusive results are not listed. Entries that show only a call come without a potency. Unmarked numbers belong to inactive results. The source made the active and inactive calls. The call rests on the fitted dose curve.

Sequence of Muscarinic acetylcholine receptor M1 (Homo sapiens) (P11229 whole entry, looked up): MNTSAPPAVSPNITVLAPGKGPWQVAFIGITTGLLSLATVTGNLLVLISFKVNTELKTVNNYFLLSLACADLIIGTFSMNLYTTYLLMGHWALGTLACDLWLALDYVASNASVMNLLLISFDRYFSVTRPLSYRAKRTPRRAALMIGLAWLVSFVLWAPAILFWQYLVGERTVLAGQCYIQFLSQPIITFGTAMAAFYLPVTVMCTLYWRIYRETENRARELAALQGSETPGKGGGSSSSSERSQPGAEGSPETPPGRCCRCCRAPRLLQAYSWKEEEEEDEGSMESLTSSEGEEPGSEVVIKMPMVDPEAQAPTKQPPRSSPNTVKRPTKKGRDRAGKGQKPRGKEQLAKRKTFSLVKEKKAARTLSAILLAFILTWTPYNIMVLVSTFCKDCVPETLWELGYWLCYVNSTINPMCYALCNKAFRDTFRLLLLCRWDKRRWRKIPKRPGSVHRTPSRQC
Sequence of 5-hydroxytryptamine receptor 2A (Homo sapiens) (P28223 whole entry, looked up): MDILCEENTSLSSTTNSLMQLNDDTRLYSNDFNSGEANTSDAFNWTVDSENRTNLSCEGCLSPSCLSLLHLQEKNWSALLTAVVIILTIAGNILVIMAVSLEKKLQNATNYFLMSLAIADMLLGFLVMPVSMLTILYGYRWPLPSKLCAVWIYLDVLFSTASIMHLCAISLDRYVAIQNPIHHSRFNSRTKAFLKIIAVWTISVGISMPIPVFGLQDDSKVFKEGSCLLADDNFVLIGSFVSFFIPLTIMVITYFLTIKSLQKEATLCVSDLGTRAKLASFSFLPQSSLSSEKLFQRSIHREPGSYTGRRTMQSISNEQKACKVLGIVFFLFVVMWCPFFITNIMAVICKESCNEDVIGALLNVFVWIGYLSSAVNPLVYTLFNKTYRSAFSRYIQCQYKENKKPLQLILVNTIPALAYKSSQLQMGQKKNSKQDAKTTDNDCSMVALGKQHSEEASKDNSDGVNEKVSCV

The first assay concerns the target 5-hydroxytryptamine receptor 2A (Homo sapiens) (UniProt P28223). Nature of the assay: 5-hydroxytryptamine receptor 2A (HTR2A) small molecule antagonists, cell-based qHTS assay (AID 1963586). Further: nearly all actives have a fitted effect of over 45% in size. As to conditions: HTR2A-CHO cells, DOI-induced calcium flux, fluorescence; series mostly up to 61.5 µM. Summed up:
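Antagonist-mode intracellular calcium assay: DOI (4 nM) added after 5 min compound pre-incubation at room temperature to dye-loaded HTR2A-CHO cells. Fluorescence followed for 3 min, sampled every second.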
Regarding `CC(CO)(CO)CO`, the Potency entry was “inactive”.

As for `CC(C)(C)c1ccc(C(=O)O)cc1`, the Potency result is “inactive”.

As for `CCN1/C(=C/C=C/c2sc3ccccc3[n+]2CC)Sc2ccccc21`, the activity, negative = inhibition was -18.6% [at 12.7 µM].

`CCCC(=O)OC`: the Potency result was “inactive”.

For `C/C=C/C=C/CO`, the Potency entry was “inactive”.

`OCCOCC#CCOCCO`: the Potency result is “inactive”.

`Cc1ccc(O)c2ncccc12`: the Potency entry is “inactive”.

Regarding `O=C(O)Cc1ccc(Cl)cc1Cl`, the Potency result is “inactive”.

Turning to `CC(=O)OC(C)OC(C)=O`, the Potency entry is “inactive”.

Regarding `CC1=CC(=C(c2ccc(N)cc2)c2ccc(N)cc2)C=CC1=N`, the activity, negative = inhibition was 14.5% [at 5.62 µM].

For `CC(=O)OCC(C)OC(C)=O` (stereo unspecified), the Potency entry was “inactive”.

For `O=[N+]([O-])c1cccc(C(F)(F)F)c1`, the Potency result was “inactive”.

For `CC1(C)[C@@H](O)CC[C@]2(C)[C@H]3C(=O)C=C4[C@@H]5C[C@@](C)(C(=O)O)CC[C@]5(C)CC[C@@]4(C)[C@]3(C)CC[C@@H]12`, the Potency result is “inactive”.

For `O=C(/C=C/c1ccccc1)OCCc1ccccc1`, the Potency entry is “inactive”.

Regarding `CCOC(=O)CC(=O)C(=O)OCC`, the Potency entry is “inactive”.

Turning to `O=C(O)Cc1cc(I)c(Oc2ccc(O)c(I)c2)c(I)c1`, the Potency entry is “inactive”.

Consider `CC(C)C(O)(c1ccc(OC(F)(F)F)cc1)c1cncnc1` (stereo unspecified), for which the Potency entry was “inactive”.

Consider `O=Cc1ccc(O)c(O)c1O`, for which the Potency entry is “inactive”.

For the molecule `C=CCCCCCCC=C`, the Potency entry was “inactive”.

For the molecule `CC/C=C1/OC(=O)c2ccccc21`, the Potency result was “inactive”.

For `Cc1cccc(Nc2ccccc2)c1`, the Potency result was “inactive”.

Regarding `Cc1ccc([N+](=O)[O-])c(N)c1`, the Potency result is “inactive”.

As to `CC(=O)[O][Al]`, the Potency result was “inactive”.

With `c1ccc2c(c1)ccc1c3ccccc3ccc21`, the Potency entry is “inactive”.

As for `CCc1ccc2c(c1)C(=O)c1ccccc1C2=O`, the Potency entry is “inactive”.

As to `CC(C)(C)c1cc(CO)cc(C(C)(C)C)c1O`, the Potency result was “inactive”.

Consider `CCCCOC(=O)CO`, for which the Potency result was “inactive”.

`CCCCCCOC(=O)c1ccccc1`: the Potency result was “inactive”.

On to `CC(C)c1ccccc1`, for which the Potency entry was “inactive”.

With `CCN(Cc1cccc(S(=O)(=O)O)c1)c1ccc(C(=C2C=CC(=[N+](CC)Cc3cccc(S(=O)(=O)[O-])c3)C=C2)c2ccccc2)cc1`, the Potency entry is “inactive”.

On to `On1ccccc1=S`, for which the Potency entry was “inactive”.

In the case of `N#CCCCC(C#N)CCC#N` (stereo unspecified), the Potency result is “inactive”.

On to `O=C(c1ccccc1)C1CCCCC1`, for which the Potency result was “inactive”.

The target is the same in another assay. Nature of the assay: 5-hydroxytryptamine receptor 2A (HTR2A) small molecule agonists, cell-based qHTS assay (AID 1963587). Further: nearly all actives have a fitted effect of over 30% in size. Further: potency means the concentration at half of the fitted maximal effect. As to conditions: HTR2A-CHO cells, calcium flux fluorescence, agonist mode; series mostly up to 76.8 µM. Summed up:
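HTR2A-CHO cells, plated 18 h at 37 C/5% CO2, dye-loaded 1 h at 37 C; compounds in DMSO added by pin tool (agonist mode). Intracellular calcium flux read as kinetic fluorescence on FDSS over 2 min at 1 s intervals.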
As to `CN(CCCN1c2ccccc2CCc2ccccc21)CC(=O)c1ccc(Cl)cc1`, the Potency entry was “inactive”.

On to `CC(CO)(CO)CO`, for which the Potency entry is “inactive”.

`CC(C)(C)c1ccc(C(=O)O)cc1`: the Potency result was “inactive”.

For `CCCC(=O)OC`, the Potency entry was “inactive”.

Regarding `C/C=C/C=C/CO`, the Potency entry was “inactive”.

As for `OCCOCC#CCOCCO`, the Potency result is “inactive”.

Take `Cc1ccc(O)c2ncccc12`: the Potency result was “inactive”.

Turning to `CCCCN1C(=O)[C@@H]([C@H](O)C2CCCCC2)NC(=O)C12CCN(Cc1ccc(Oc3ccc(C(=O)O)cc3)cc1)CC2`, the Potency was 24.5 µM (active).

On to `O=C(O)Cc1ccc(Cl)cc1Cl`, for which the Potency result was “inactive”.

In the case of `CC(=O)OC(C)OC(C)=O`, the Potency result was “inactive”.

On to `CC1=CC(=C(c2ccc(N)cc2)c2ccc(N)cc2)C=CC1=N`, for which the activation was 2.32% [at 7.02 µM].

In the case of `CC(=O)OCC(C)OC(C)=O` (stereo unspecified), the Potency entry is “inactive”.

On to `O=[N+]([O-])c1cccc(C(F)(F)F)c1`, for which the Potency entry was “inactive”.

On to `O=C(/C=C/c1ccccc1)OCCc1ccccc1`, for which the Potency result is “inactive”.

On to `CCOC(=O)CC(=O)C(=O)OCC`, for which the Potency result is “inactive”.

For `O=C(O)Cc1cc(I)c(Oc2ccc(O)c(I)c2)c(I)c1`, the Potency result was “inactive”.

`CC(C)C(O)(c1ccc(OC(F)(F)F)cc1)c1cncnc1` (stereo unspecified): the Potency result is “inactive”.

For the molecule `O=Cc1ccc(O)c(O)c1O`, the Potency entry is “inactive”.

As to `C=CCCCCCCC=C`, the Potency entry is “inactive”.

`CC/C=C1/OC(=O)c2ccccc21`: the Potency result is “inactive”.

Regarding `Cc1cccc(Nc2ccccc2)c1`, the Potency entry is “inactive”.

`Cc1ccc([N+](=O)[O-])c(N)c1`: the Potency result was “inactive”.

As for `CC(=O)[O][Al]`, the Potency result was “inactive”.

Regarding `c1ccc2c(c1)ccc1c3ccccc3ccc21`, the Potency result was “inactive”.

As to `CCc1ccc2c(c1)C(=O)c1ccccc1C2=O`, the Potency result is “inactive”.

`CC(C)(C)c1cc(CO)cc(C(C)(C)C)c1O`: the Potency result is “inactive”.

For the molecule `CCCCOC(=O)CO`, the Potency entry was “inactive”.

As to `CCCCCCOC(=O)c1ccccc1`, the Potency result was “inactive”.

Regarding `CC(C)c1ccccc1`, the Potency entry was “inactive”.

Consider `CCN(Cc1cccc(S(=O)(=O)O)c1)c1ccc(C(=C2C=CC(=[N+](CC)Cc3cccc(S(=O)(=O)[O-])c3)C=C2)c2ccccc2)cc1`, for which the Potency entry is “inactive”.

As to `On1ccccc1=S`, the Potency is 21.7 µM (active).

For the molecule `N#CCCCC(C#N)CCC#N` (stereo unspecified), the Potency entry is “inactive”.

For a further assay, the target named is Muscarinic acetylcholine receptor M1 (Homo sapiens) (UniProt P11229). Nature of the assay: Cholinergic receptor muscarinic 1 (CHRM1) small molecule antagonists, cell-based qHTS assay (AID 1963588). Further: nearly all actives have a fitted effect of over 40% in size. Further: potency means the concentration at half of the fitted maximal effect. The note with it: CHRM1-CHO antagonist mode, calcium flux fluorescence; series mostly up to 61.5 µM. Summed up:
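CHRM1-CHO calcium-flux assay, antagonist mode. Cells were seeded 18 h, dye-loaded 1 h at 37 C and given compound for 5 min at RT, then acetylcholine was added at 50nM. FDSS fluorescence was read 3 min; 15 concentrations, three runs.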
Consider `Oc1ccc(C2(c3ccc(O)cc3)CC3CC2C2CCCC32)cc1` (stereo unspecified), for which the Potency result is “inactive”.

On to `CC(CO)(CO)CO`, for which the Potency entry is “inactive”.

With `CC(C)(C)c1ccc(C(=O)O)cc1`, the Potency result was “inactive”.

Regarding `CCN1/C(=C/C=C/c2sc3ccccc3[n+]2CC)Sc2ccccc21`, the activity, negative = inhibition is -35.2% [at 12.6 µM].

In the case of `CCCC(=O)OC`, the Potency entry was “inactive”.

For the molecule `OCCOCC#CCOCCO`, the Potency result is “inactive”.

On to `Cc1ccc(O)c2ncccc12`, for which the Potency entry is “inactive”.

With `CCCCN1C(=O)[C@@H]([C@H](O)C2CCCCC2)NC(=O)C12CCN(Cc1ccc(Oc3ccc(C(=O)O)cc3)cc1)CC2`, the Potency result is “inactive”.

Turning to `O=C(O)Cc1ccc(Cl)cc1Cl`, the Potency entry is “inactive”.

In the case of `CC(=O)OC(C)OC(C)=O`, the Potency result is “inactive”.

`CCN(CC)CCOC(=O)C(c1ccccc1)C1CCCCC1` (stereo unspecified): the Potency was 0.041 µM (active).

Turning to `CC1=CC(=C(c2ccc(N)cc2)c2ccc(N)cc2)C=CC1=N`, the activity, negative = inhibition is -8.08% [at 5.58 µM].

`CC(=O)OCC(C)OC(C)=O` (stereo unspecified): the Potency entry is “inactive”.

With `O=[N+]([O-])c1cccc(C(F)(F)F)c1`, the Potency entry was “inactive”.

For the molecule `O=C(/C=C/c1ccccc1)OCCc1ccccc1`, the Potency entry is “inactive”.

Take `CCOC(=O)CC(=O)C(=O)OCC`: the Potency entry is “inactive”.

For the molecule `O=C(O)Cc1cc(I)c(Oc2ccc(O)c(I)c2)c(I)c1`, the Potency entry is “inactive”.

In the case of `CC(C)C(O)(c1ccc(OC(F)(F)F)cc1)c1cncnc1` (stereo unspecified), the Potency entry is “inactive”.

Regarding `O=Cc1ccc(O)c(O)c1O`, the Potency entry is “inactive”.

As to `CC/C=C1/OC(=O)c2ccccc21`, the Potency result is “inactive”.

Consider `Cc1ccc([N+](=O)[O-])c(N)c1`, for which the Potency result is “inactive”.

Regarding `CC(=O)[O][Al]`, the Potency result was “inactive”.

As to `c1ccc2c(c1)ccc1c3ccccc3ccc21`, the Potency entry is “inactive”.

Regarding `CCc1ccc2c(c1)C(=O)c1ccccc1C2=O`, the Potency entry is “inactive”.

`CCCCOC(=O)CO`: the Potency result was “inactive”.

Turning to `CCCCCCOC(=O)c1ccccc1`, the Potency entry is “inactive”.

Consider `CC(C)c1ccccc1`, for which the Potency result was “inactive”.

For the molecule `CCN(Cc1cccc(S(=O)(=O)O)c1)c1ccc(C(=C2C=CC(=[N+](CC)Cc3cccc(S(=O)(=O)[O-])c3)C=C2)c2ccccc2)cc1`, the Potency entry is “inactive”.

As for `On1ccccc1=S`, the Potency entry is “inactive”.

With `N#CCCCC(C#N)CCC#N` (stereo unspecified), the Potency result is “inactive”.

Consider `O=C(c1ccccc1)C1CCCCC1`, for which the Potency result was “inactive”.
